The record followed here is PubChem BioAssay AID493174 (National Center for Advancing Translational Sciences (NCATS), 2011).

Results filed as inconclusive are left out. The source made the active and inactive calls. Calls come from the whole dose curve; as a rule, active = well fitted inhibition curve with a large enough effect; inconclusive = small, poorly fitted or top-dose-only effect; inactive = flat fitted curve, though single readings scatter.

This assay in a line: Confirmatory Assay for General miRNAs Modulators and/or Inhibitors/Activators of miR-21: second round cherrypicks. The conditions noted are these: HeLa miR-21 FLuc reporter, luciferase luminescence, 48 h. The text has this: MLPCN Grant: 1 R21 NS059478-01 Assay Provider: Qihong Huang, The Wistar Institute NCGC Assay Overview: MicroRNAs (miRNAs) are endogenously encoded small (~20-25 nucleotides), nonprotein-coding RNAs that are involved in post-transcriptional repression of target messenger RNAs (mRNAs) (Le and Hannon, 2004). Estimated to be involved in the regulation of 30% of all protein-coding mRNAs (Filipowicz et al., 2008), miRNAs play a significant role in many biological processes including cellular differentiation and tissue development (Ghildiyal and Zamore, 2009).
NCGC Assay Protocol Summary: Reagents: HeLa cells stably expressing firefly luciferase (FLuc) under the control of a CMV promoter (upstream) and a miR-21 binding sequence directly downstream of the gene. These cells endogenously express miR-21. Control compounds used were compound C3 (provided by collaborator), N6-phenyladenosine (MP Biomedicals, 0215379625), and DMSO. Assay Summary: 6uL of HeLa miR-21-FLuc cells in assay buffer (DMEM, Invitrogen #21063-029; 10% FBS, HyClone #SH30071.03) were dispensed at 2000cells/well (3.3 x 10^5 cells/mL) into Greiner solid-white TC-treated 1536-well plates using a Multidrop Combi (Thermo Fisher Scientific). […] After a 15 minute incubation to allow for cell lysis, luciferase activity was measured using a ViewLux CCD imager (PerkinElmer), with an average exposure time of 2-12 seconds. […]

In the case of `O=c1c2ccccc2nc(Cc2ccccc2)n1-c1ccccc1`, the Potency is 14.2 µM (active).
